In PubChem BioAssay AID624330 (Southern Research Specialized Biocontainment Screening …, 2012):
About 2,100 (0.62%) of roughly 340,000 compounds were called active.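 Rule for the calls: active = first-screen hits whose inhibition reached a set limit at any dose in the follow-up dose series; inconclusive = inhibition above the set first-screen limit but never retested; inactive = the rest.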 A selection follows. Entries with a potency or affinity are not part of this list.

Each compound was assayed against Rac GTPase-activating protein 1 (Homo sapiens) (UniProt Q9H0H5) (assay: blockers of MgcRacGAP-driven Rac1 GTP hydrolysis – biochemical, ADP Hunter fluorescence, primary and confirmatory, confirmation (AID 624330;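 note: fluorescence reports GDP produced by GAP-driven GTP hydrolysis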)). Conditions: MgcRacGAP-stimulated Rac1 GTP hydrolysis, at 30 µM, hits give high values, GST-tagged Rac1 F28L mutant substrate.
Chain of Rac GTPase-activating protein 1 (Homo sapiens) (Q9H0H5 whole entry, looked up): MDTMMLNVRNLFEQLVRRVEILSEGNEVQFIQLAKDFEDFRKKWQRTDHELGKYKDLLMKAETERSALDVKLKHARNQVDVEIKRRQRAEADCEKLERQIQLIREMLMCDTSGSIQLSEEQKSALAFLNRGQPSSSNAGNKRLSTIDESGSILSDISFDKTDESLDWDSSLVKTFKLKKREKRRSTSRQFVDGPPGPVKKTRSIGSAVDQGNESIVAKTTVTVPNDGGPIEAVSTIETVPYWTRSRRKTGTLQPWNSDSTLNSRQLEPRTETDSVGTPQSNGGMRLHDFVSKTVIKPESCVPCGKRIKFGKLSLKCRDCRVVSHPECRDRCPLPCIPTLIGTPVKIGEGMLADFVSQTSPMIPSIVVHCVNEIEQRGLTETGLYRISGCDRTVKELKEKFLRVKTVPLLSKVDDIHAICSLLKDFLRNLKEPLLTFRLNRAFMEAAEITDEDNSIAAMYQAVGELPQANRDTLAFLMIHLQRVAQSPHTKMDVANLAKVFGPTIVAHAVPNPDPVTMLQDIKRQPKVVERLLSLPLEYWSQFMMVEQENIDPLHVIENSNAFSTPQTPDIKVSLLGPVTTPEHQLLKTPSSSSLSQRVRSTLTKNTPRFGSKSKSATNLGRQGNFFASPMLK

inhibition, inactive:
O=C(COC(=O)CNC(=O)c1ccccc1F)Nc1ccc2c(c1)OCO2 4.84%, COC(=O)c1cc(Nc2cc(C)c3ccc(O)cc3n2)cc(C(=O)OC)c1 11.8%, COc1nc(-c2ccccc2)nc(C)c1CC(=O)O 9.59%, Cc1ccc(S(=O)(=O)/N=C(/c2ccc(F)cc2)N(C)C)cc1 8.12%, COCCN(Cc1nc(C2(c3ccc(C)cc3)CCCC2)no1)C(C)C -3.53%, CCOc1ccc(N2C(=O)Nc3ccc(Br)cc3C2(O)C(=O)NCCCN(C)C)cc1 (configuration not stated) 8.07%, COC(=O)C(CC(=O)c1ccc(C)cc1)n1cccn1 (configuration not stated) 11.3%, CCOC(=O)c1cnc2ccccc2c1Nc1cccc(C(=O)O)c1 -0.21%, CCSc1nnc(NC(=O)[C@H](C)NC(=O)c2ccccc2Cl)s1 9.72%, CCC(=O)Nc1ccc(NC(=S)Nc2ccccc2)cc1 8.45%, CCC(=O)Nc1ccc(C(=O)c2ccccc2)cc1 10.1%, CC(C)C1N=C2c3ccccc3N=C(SCC(=O)NCCc3ccc(S(N)(=O)=O)cc3)N2C1=O (configuration not stated) 1.59%, CC(C)C1N=C2c3ccccc3N=C(SCC#N)N2C1=O (configuration not stated) 10.5%, COc1ccc(Cl)cc1NC(=O)C1Cc2cc(S(=O)(=O)N3CCCC3)ccc2N1C(C)=O (configuration not stated) 2.38%, COc1ccc(CCNC(=O)COC(=O)CCC(=O)c2cccs2)cc1OC 3.28%, COc1cccc(S(=O)(=O)NCc2ccc(C(=O)NCc3ccco3)cc2)c1 13.6%, Cc1ccc(Cl)cc1NC(=S)N1CCC(c2ccccc2)C1 (configuration not stated) 7.04%, COc1ccc(CN2CCC(n3nccc3NC(=O)C3CC3)CC2)c(OC)c1OC 8.32%, COc1ccc2oc(=O)cc(CN3CCN(Cc4ccc(OC)c(OC)c4OC)CC3)c2c1 11.2%, COc1ccccc1N1CCN(Cc2ccc(OC)c(OC)c2OC)CC1 28.2%, COc1ccc(OC)c(CN2CCN(Cc3cc(OC)c(OC)c(OC)c3)CC2)c1 -7.74%, COc1ccc(CN2CCN(c3ccc(F)cc3)CC2)c(OC)c1OC 8.37%, COc1ccc(CN2CCC(N3CC(C)OC(C)C3)CC2)c(OC)c1 (configuration not stated) 29.1%, COc1ccc(OC)c(CN2CCN(c3ccccc3OC)CC2)c1 19.8%, COc1ccc(OC)c(CN2CCSCC2)c1 36.4%, O=C(c1ccccc1F)N1CCN(c2ccc([N+](=O)[O-])c(NCC3CCCO3)c2)CC1 (configuration not stated) 11.1%, COc1ccc(CCNC(=O)C2CCCN2C(=O)Nc2ccc(F)cc2)cc1OC (configuration not stated) 7.58%, O=C(CSc1nnc(NC(=O)C2CC(=O)N(c3ccccc3)C2)s1)NCC1CCCO1 (configuration not stated) 8.28%, CN(Cc1ccccc1)c1ncc(C=O)s1 11.2%, CCCCC(=O)Nc1ccccc1CC 7.96%, C=CCN1C(=O)CS/C1=N\N=C\c1cccc([N+](=O)[O-])c1 5.94%, CCCCNS(=O)(=O)c1ccc2nc(SCC(=O)Nc3ccccc3Cl)[nH]c2c1 9.77%, CCOc1ccc(NC(=S)N2CCN(C/C=C/c3ccccc3)CC2)cc1 6.87%, Cn1c(=O)n(C)c2cc(NC(=O)CSc3ccccc3)ccc21 6.1%, CSc1ccc(CN2CCC(Cc3ccccc3)CC2)cc1 15%, Clc1ccc(OCCCCCN2CCOCC2)cc1 -5.93%, CSc1ccc(CN2CCC(N3CCC(C(=O)NC4CC4)CC3)CC2)cc1 -3.51%, COc1ccc(CN2CCN(C(=O)c3ccccc3F)CC2)c(OC)c1OC -1.41%, CCOC(=O)Cc1csc(NC(=O)c2c(C)noc2C)n1 7.91%, CCC1=C2CC[C@H]3C(=O)N(C)C(=O)[C@H]3[C@H]2[C@@]2(Cc3ccccc3)C(=NCCOC)OC(=O)N2C1=O 10.6%, C/C(=N\NC(=O)c1nnn(-c2nonc2N)c1CN1CCCCCC1)c1ccc(Br)cc1 -3.03%, CC(Oc1ccc(F)cc1)C(=O)N(Cc1ccccc1)c1c(N)n(Cc2ccccc2)c(=O)[nH]c1=O (configuration not stated) 3.15%, CCOC(=O)Nc1ccc(Oc2ccccc2)cc1 1.24%, CCOC(=O)Nc1ccc(C(N)=O)cc1 10%, Cc1ccccc1NC(=O)COc1coc(CN2CCN(Cc3ccccc3)CC2)cc1=O 3.8%, N#Cc1ccc(-c2ccccc2)nc1Sc1ccc(F)cc1 3.11%, Cc1c(/C=N\NC(=O)C2(C)CC2(Cl)Cl)cnn1C (configuration not stated) 2.13%, CCOc1cc(/C=C2/C(=O)N(c3ccccc3)N=C2C)ccc1OC(=O)c1cccs1 15.2%, CC(=O)Oc1ccc(/C=C2/C(=O)N(c3ccccc3)N=C2C)cc1 25%, COc1ccc(C(=O)c2coc3ccc(O)c(CN4CCCC4)c23)cc1 8.22%, CN1C2CCC1/C(=C\c1ccccc1F)C(=O)/C2=C/c1ccccc1F 7.33%, CN1C2CCC1/C(=C\c1ccccc1)C(=O)/C2=C\c1ccccc1 12.8%, Cc1ccc(S(=O)(=O)N2CCCCC2)cc1NC(=O)c1c(-c2ccccc2)noc1C 0.74%, O=C(COC(=O)C1CCCCC1)Nc1ccc(S(=O)(=O)N2CCOCC2)cc1 -2.69%, CCCC(c1nnnn1CCOC)N(Cc1cc2cc(C)c(C)cc2[nH]c1=O)CC1CCCO1 (configuration not stated) 1.47%, COc1cc(OC)c(CN2CCCCCCC2)cc1Br 14.3%, COc1ccc(CN2CCCCCC2)c(C)c1C 11.4%, COc1ccc(CN2CCSCC2)c(OC)c1C 28.9%, COc1cc(Br)c(CN2CCCN(C)CC2)cc1OC 5.08%, CC(=O)N1CCSc2ccc(S(=O)(=O)Nc3ccc(C)cc3)cc21 8.81%, CC(C(=O)Nc1ccccc1-c1ccccc1)N1CCCCC1 (configuration not stated) 0.68%, CN1CCN(C(=O)CCC(=O)c2ccc(F)cc2)CC1 7.21%, COc1ccc(CN2C(=O)c3ccccc3C2=O)cc1 -0.09%, COc1ccc(NC(=O)c2ccc3c(c2)C(=O)N(Cc2cccnc2)C3=O)cc1 9.43%, CC1S/C(=N/N=C/c2cccs2)NC1=O (configuration not stated) -9.62%, O=[N+]([O-])c1ccccc1Nc1ccccc1 5.61%, Nc1ccc(Nc2ccc([N+](=O)[O-])cc2[N+](=O)[O-])cc1 25.4%, O=[N+]([O-])c1ccccc1Nc1ccccc1[N+](=O)[O-] -9.22%, Nc1cc([N+](=O)[O-])ccc1Nc1ccccc1 15.2%, CCCCOc1ccccc1N1CCN(CCCN2C(=O)C3CCCN3C2=O)CC1 (configuration not stated) 9.54%, Cc1c2cnn(CC(=O)NCCCN3CCCCC3C)c(=O)c2c(C)n1Cc1ccccc1 (configuration not stated) 8.86%, O=C1CCc2ccccc2N1 3.09%, Clc1ccc2c(c1)Nc1ccccc1CC2 9.56%, CCn1c(COc2ccc(=O)n(-c3ccccc3)n2)nnc1SC 7.04%, COc1cccc2c1C(=O)c1c(O)c3c(c(O)c1C2=O)C[C@](O)(C(C)=O)C[C@H]3O[C@@H]1C[C@@H](N)[C@@H](O)[C@@H](C)O1 21.3%, COc1cccc2c1C(=O)c1c(O)c3c(c(O)c1C2=O)CC(O)(C(=O)CO)CC3OC1CC(N(C)C)C(O)C(C)O1 (configuration not stated) 20.6%, COc1cccc2c1C(=O)c1c(O)c3c(c(O)c1C2=O)CC(O)(C(C)=O)CC3OC1CC(O)C(O)C(C)O1 (configuration not stated) 11.6%, COc1cccc2c1C(=O)c1c(O)c3c(c(O)c1C2=O)CC(O)(C(C)=O)CC3OC1CC(N(C)C)C(O)C(C)O1 (configuration not stated) 16.8%, C/C(=N\NC(=O)c1ccc(Cl)c(Cl)c1)c1cccc(NC(=O)C(C)C)c1 10%, CCCCC(=O)OCC(=O)C1(O)Cc2c(O)c3c(c(O)c2C(OC2CC(NC(=O)C(F)(F)F)C(O)C(C)O2)C1)C(=O)c1c(OC)cccc1C3=O (configuration not stated) 6.09%, CCCn1c2c(c(O)c(C(=O)NCc3ccccc3)c1=O)CCCC2 0.77%, COCCCN(C(=O)CSCC(=O)Nc1ccc(C)cc1)c1c(N)n(Cc2ccccc2)c(=O)[nH]c1=O 8.76%, COc1cc(NC(=O)CN2C(=O)NC(CC(C)C)C2=O)cc(OC)c1OC (configuration not stated) 6.04%, CC1(C)C(=O)Nc2ccccc2N1C(=O)CN1C(=O)NC(CCc2ccccc2)C1=O (configuration not stated) 2.92%, Cc1cc(C)cc(NC(=O)COC(=O)CCCNC(=O)c2ccc(Cl)cc2)c1 3.85%, COc1ccc(CCNC(=O)c2ccc(N3CCCC3=O)cc2)cc1OC 12.5%, COc1ccc(-c2nnn(CC(=O)N(CC(=O)NCCC(C)C)c3ccccc3)n2)cc1OC 1.41%, COc1ccc(-c2[nH]ncc2-c2ccc(Cl)cc2)c(O)c1 11.8%, Oc1ccc(-c2[nH]ncc2-c2ccc(Br)cc2)c(O)c1 26.8%, CC(C)(C)c1ccc(C(=O)N/C(=C\c2ccco2)C(=O)Nc2ccccc2C(=O)O)cc1 7.9%, C[C@H](NC(=O)C1CCN(S(=O)(=O)c2ccccc2)CC1)C(=O)NC1CC1 4.17%, O=C(NCc1ccc2c(c1)OCO2)c1cc(-c2ccccc2)c(N2CCOCC2)s1 11.5%
